Screening results as filed in PubChem BioAssay.
PI5P4Ka inh – qHTS for Inhibitors of phosphatidylinositol 5-phosphate 4-kinase (PI5P4K); hit rate 1.2% among 330,000; PI5P4Kalpha enzyme, ADP-Glo luminescence, 60 min; stronger effect = lower value; max response, %; active = max response of -50% or lower; inconclusive = between -30% and -50%; inactive = -30% or higher; also: value at the top dose of about 77 µM; % is scaled to controls: 0 for no effect and ±100 for the full control effect
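Single end-point luminescence (ADP-Glo) quantified ADP from PI5P4Kalpha turnover; ATP 5 microM final, 1 h at RT, 0.1% CHAPS and 0.28 mM EGTA in HEPES pH 7.4.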
BAZ2B inh – qHTS Assay for Inhibitors of BAZ2B | AlphaScreen BAZ2B-H3K14Ac peptide displacement | Bromodomain adjacent to zinc finger domain protein 2B (Homo sapiens), Q9UIF8 | hit rate 4.4% among 360,000 | Potency, µM (doses to about 114 µM), inactives show top-dose activity change, negative = inhibition, actives largely listed as inhibitors; also: potency is read from the fitted curve at half-maximal effect; % is scaled to controls: 0 for no effect and ±100 for the full control effect; nearly all actives have a fitted effect of over 60% in size
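In this displacement format the biotinylated H3(5-23) peptide acetylated at Lys14 serves as ligand at 50 nM, with BAZ2B at 50 nM in PBS pH 7.4 containing 0.01% Tween-20. Donor and acceptor beads are 10 ug/mL final.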
JMJD2A Tudor inh – qHTS Assay for Inhibitors of JMJD2A-Tudor Domain | AlphaScreen JMJD2A-Tudor / H3K4me3 peptide binding | Potency, µM (titrated, usually from 114 µM), for the others: at the highest dose activity change, negative = inhibition, usual class: inhibitors | hit rate 4.4% among 390,000 | Lysine-specific demethylase 4A (Homo sapiens), O75164; also: potency is read from the fitted curve at half-maximal effect; % is scaled to controls: 0 for no effect and ±100 for the full control effect; nearly all actives have a fitted effect of over 50% in size
L3MBTL1 block – qHTS Assay for the Inhibitors of L3MBTL1; AID 485360, 2010; AlphaScreen L3MBTL1–H3K9me1 peptide binding; Potency, µM (top dose mostly 57.1 µM), for the others: top-dose activity, negative = inhibition, usual class: inhibitors; hit rate 0.66% among 230,000; Lethal(3)malignant brain tumor-like protein 1 (Homo sapiens), Q9Y468; also: potency is read from the fitted curve at half-maximal effect; % is scaled to controls: 0 for no effect and ±100 for the full control effect; nearly all actives have a fitted effect of over 60% in size
Target sequence (Q9Y468 whole entry, looked up): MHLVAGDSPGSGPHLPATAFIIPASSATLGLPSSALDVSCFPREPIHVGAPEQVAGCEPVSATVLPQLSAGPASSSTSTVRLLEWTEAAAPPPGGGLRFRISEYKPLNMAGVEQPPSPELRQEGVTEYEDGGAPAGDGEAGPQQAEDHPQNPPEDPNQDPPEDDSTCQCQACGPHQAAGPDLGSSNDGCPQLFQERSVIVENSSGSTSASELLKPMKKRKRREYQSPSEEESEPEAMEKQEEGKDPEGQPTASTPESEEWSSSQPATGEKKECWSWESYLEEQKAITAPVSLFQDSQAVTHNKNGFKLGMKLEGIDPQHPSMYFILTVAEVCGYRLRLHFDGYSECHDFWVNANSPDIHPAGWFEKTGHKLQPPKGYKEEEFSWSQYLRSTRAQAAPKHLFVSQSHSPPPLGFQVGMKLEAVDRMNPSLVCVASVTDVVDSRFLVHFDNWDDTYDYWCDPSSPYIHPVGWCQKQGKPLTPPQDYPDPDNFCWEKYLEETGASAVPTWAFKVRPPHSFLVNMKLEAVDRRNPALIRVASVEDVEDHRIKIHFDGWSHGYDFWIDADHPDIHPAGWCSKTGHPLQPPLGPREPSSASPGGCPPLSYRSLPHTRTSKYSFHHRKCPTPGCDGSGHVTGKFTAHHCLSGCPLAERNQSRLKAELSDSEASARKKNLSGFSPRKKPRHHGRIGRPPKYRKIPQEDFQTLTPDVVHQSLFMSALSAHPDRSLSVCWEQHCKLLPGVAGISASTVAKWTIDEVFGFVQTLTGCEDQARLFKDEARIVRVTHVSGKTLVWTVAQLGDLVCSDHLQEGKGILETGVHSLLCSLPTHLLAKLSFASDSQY
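Displacement of a biotinylated histone H3(1-15) peptide monomethylated at Lys9 (75 nM) from L3MBTL1 (50 nM) was measured by AlphaScreen after a 30 min room-temperature compound incubation; cefsulodin titration served as intraplate control.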
G9a inh – qHTS Assay for Inhibitors of Histone Lysine Methyltransferase G9a; Histone-lysine N-methyltransferase EHMT2 (Homo sapiens), Q96KQ7; G9a H3K9 monomethylation, AlphaScreen, 2 h; Potency, µM (highest dose often 102 µM), for inactives: at the top dose activity, negative = inhibition, most hits filed as inhibitors; hit rate 8.8% among 350,000; also: potency is read from the fitted curve at half-maximal effect; % is scaled to controls: 0 for no effect and ±100 for the full control effect; nearly all actives have a fitted effect of over 75% in size
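Enzyme 20 nM + cpd, 15 min RT; add b-H3K9 pep 500 nM / SAM 20 uM; 2 h RT; anti-H3K9me1 Ab 0.5 ug/mL + SA donor / anti-rabbit acceptor beads 20 ug/mL each, 10 min; AlphaScreen read.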
HP1b binding inh – HTS for Inhibitors of HP1-beta Chromodomain Interactions with Methylated Histone Tails | Potency, µM (highest dose often 114 µM), for inactives: at the highest dose activity change, negative = inhibition, hits mostly inhibitors | AlphaScreen HP1-beta / biotin-H3K9me3 peptide binding | Chromobox protein homolog 1 (Homo sapiens), P83916 | hit rate 0.56% among 390,000; also: potency is read from the fitted curve at half-maximal effect; nearly all actives have a fitted effect of over 70% in size
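HP1-beta protein (50 nM final) preincubated 30 min at room temperature with biotinylated H3(1-18)K9me3 peptide (50 nM) in PBS pH 7.4, 0.01% Tween-20, then compound added for 30 min. AlphaScreen streptavidin donor/nickel chelate acceptor beads (10 ug/mL final), 30 min dark, luminescence read.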
Numbers without * were called inactive; ? = inconclusive; · = no result shown; [ ] = remark or other dose. Rows were chosen to be rich in hits. Some 11% of all compounds tested hit in one or more screens of this group. Unless noted, calls follow the shape of the dose curve; as a rule, active = well fitted inhibition curve with a large enough effect; inconclusive = small, poorly fitted or top-dose-only effect; inactive = no such curve, though single readings can be large or run the other way.

SMILES | PI5P4Ka inh | BAZ2B inh | JMJD2A Tudor inh | L3MBTL1 block | G9a inh | HP1b binding inh
CC1(C)OC[C@@H]2O[C@@]3(C(=O)O)OC(C)(C)O[C@@H]3[C@@H]2O1 | · | · | · | · | -24%[12.7 µM] | ·
CN1CCC(OC(=O)COc2ccc(Br)cc2)CC1 | -2 | -10% | -4% | 2% | 45µM* | 21%
CCN(CC)c1ccc(-c2n[nH]c(=S)n2-c2ccccc2C)cc1 | -13 | ? | -27% | ? | ? | 0%
Cc1ccc2c(c1)N(C(=O)CCC(=O)NCc1cccs1)CCO2 | · | -12% | -19% | · | -2%[59 µM] | 18%
COc1ccc(CNC(=O)c2sc3nc4n(c(=O)c3c2C)CCC4)cc1 | · | -21% | -30% | · | -38%[59 µM] | -6%
COC(=O)CS(=O)(=O)c1nc2ccccc2nc1N1CCCCC1 | · | 15% | 8% | · | 0%[59 µM] | 39%
CCOc1ccc(N/C(=C(/C(Cl)=C(Cl)Cl)[N+](=O)[O-])n2cncn2)cc1 | · | 8.9µM* | · | · | 25µM* | ·
CCOC(=O)C(=O)N/N=C(/c1ccccc1)c1ccc(OC)cc1 | 4 | -11% | -15% | -2% | 8% | 15%
CCOC(=O)CNC(=O)N1CCCN(S(=O)(=O)c2ccc3c(ccn3CC)c2)CC1 | · | 0% | -21% | · | 9%[59 µM] | 12%[57 µM]
COc1ccc(C(=S)N2CCOCC2)cc1OS(=O)(=O)c1ccccc1[N+](=O)[O-] | 2 | -13% | -29% | -11% | 3.2µM* | ?
O=C(CCN1C(=O)c2ccccc2C1=O)CN1CCOCC1 | -11 | 6% | -32% | 8% | 50µM* | -7%
CCCCC1=CC2=CC(=O)C(C)(OC(=O)CC)C(=O)C2=CN1CCCCO (stereo not given) | -6 | -23% | -12% | · | 8%[59 µM] | 12%
O=C1C2C(c3ccccc3)CC=CC2C(c2cccc([N+](=O)[O-])c2)N1Cc1ccccc1 (stereo not given) | · | · | -32% | · | · | 10%
CCOc1ccc(NC(=O)Cn2cnc3sc(C)c(S(=O)(=O)N4CCN(c5ccccc5OC)CC4)c3c2=O)cc1 | · | 0% | -19% | · | -23%[59 µM] | 28%
OC(CN1CCC(Cc2ccccc2)CC1)C(F)(F)F (stereo not given) | 0 | 2% | -1% | · | -9%[0.501 µM] | 64%
CC1=NN(C(C#N)c2ccc([N+](=O)[O-])cc2)C(C)(C)C1 (stereo not given) | 5 | -36% | 22µM* | -5% | ? | -20%
O=C(CN1CCN(c2ccccc2O)CC1)NC(=O)NCc1ccco1 | -5 | -11% | -29% | -12% | 0%[59 µM] | 12%
O=C(COc1ccc(Cl)cc1Cl)NC(=S)N1CCCc2ccccc21 | · | 79µM* | 40µM* | · | 10µM* | ?
O=C(NCCc1ccccc1)C1CCN(Cc2cc3ccccc3n2Cc2cccc(Cl)c2)CC1 | · | -11% | -20% | · | 10%[59 µM] | -5%
O=C(Nc1nc2cc3c(cc2s1)OCCO3)C1=COCCO1 | -1 | -16% | ? | -3% | 22% | -4%
O=C(Nc1ncc2c(n1)-c1ccccc1CC2)c1ccc(Cl)cc1 | · | 6% | ? | 5% | -5%[0.0925 µM] | 11%
Cc1cc2n(n1)CCCN2C(=O)Nc1cccc(C)c1C | · | 5%[57.1 µM] | -10% | · | -19%[59 µM] | 11%
O=[N+]([O-])c1cc(C(F)(F)F)cc([N+](=O)[O-])c1N1CCCNCC1 | 1 | -22% | ? | -2% | ? | -1%
CCCCn1c(O)c(/C=C/C=C/C=Nc2ccccc2)sc1=S | ? | 6.3µM* | ? | -16% | 2.8µM* | 3.2µM*
O=S(=O)(Nc1nc2ccccc2nc1NCc1ccco1)c1cccs1 | -10 | -8% | -17% | -8% | 50µM* | 7%
SMILES | PI5P4Ka inh | BAZ2B inh | JMJD2A Tudor inh | L3MBTL1 block | G9a inh | HP1b binding inh
COc1cc(OC)c2ccc(=O)oc2c1C(CCN1CCOCC1)c1ccc(N(C)C)cc1 (stereo not given) | · | · | · | · | 28µM* | ·
CCn1c(C)c(C)c2cc(C(=O)NCCN3CCCCCC3)ccc21 | 1 | 22µM* | 45µM* | · | 50µM* | -6%
COc1cc(/C=N/NC(=O)c2nc3ccccn3c2C)cc(OC)c1O | -5 | -24% | -11% | -10% | 16µM* | 25%
CCOc1ccc(CN(C(=O)c2nc(SC)ncc2Cl)C2CCS(=O)(=O)C2)cc1 (stereo not given) | · | -14% | -8% | · | -29%[59 µM] | 32%
Cc1ccc(Cl)cc1NC(=O)C1CCCN(S(=O)(=O)c2c(C)noc2/C=C/N(C)C)C1 (stereo not given) | · | ? | -28% | · | ? | 25%
CCc1ccc(OCc2nnc(SCCN3CCOCC3)n2CC)cc1 | · | · | 3.2µM* | -3% | 7.1µM* | ?
O=C(C[n+]1ccccc1)N/N=C/c1ccc(C(=O)O)cc1 | 0 | 79µM* | -30% | -16% | ? | 52%
CCOC(=O)c1ccc(NC(=O)c2c(NCc3cccs3)sc3c2CCCCC3)cc1 | · | ? | 56µM* | · | 7.9µM* | -23%
Cc1ccc(NC(=O)CSc2nc3nc(C)c(Br)cc3[nH]2)cc1F | 3 | -21% | -22% | · | 19% | 25%
Cc1ccc(NC(=O)/C(=C/c2ccco2)c2ccccc2)c(C)c1 | -3 | ? | -14% | · | 50µM* | -18%
CS(=O)(=O)c1ccc(S(=O)CC(=O)Oc2ccc(Cl)cc2)c([N+](=O)[O-])c1 (stereo not given) | -9 | -2% | -5% | · | 6.3µM* | 9%
O=C(CSc1nnnn1-c1ccc(O)cc1)NC1CCCCC1 | 5 | -2% | -2% | · | 17% | 16%
CC(CS(=O)(=O)c1cccc2cccnc12)N1CCCCC1 (stereo not given) | -11 | 5% | -14% | -11% | 25µM* | 42%
CCOc1cc(/C=C2\SC(=O)N(CC(=O)Nc3ccccc3F)C2=O)cc([N+](=O)[O-])c1O | -55* | 40µM* | -20%[11.4 µM] | -16% | 16µM* | 35µM*
Cc1ccc(NC(=O)Cn2c(=O)n(CCc3ccccc3)c(=O)c3c4c(sc32)CCCC4)c(C)c1 | · | 4% | -12% | · | -4%[59 µM] | 12%
